For 74 molecules, max activity results are on record in PubChem BioAssay AID1259418 (Broad Institute, 2018).

Structures are written as SMILES. Hit rate of the full screen: of about 3,400 compounds, about 840 (25%) were called active. Not shown: some 11% with an inconclusive outcome. Only a sample is shown. Entries with a potency or affinity are not part of this list. Unmarked numbers belong to inactive results.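 The calls were made as follows: active = fitted half-maximal concentration of signal decrease at or below twice the sample's top tested concentration; inconclusive = flat curve between -70 and -30 percent, or poor fit; inactive = flat within 30 percent, signal rise, or potency above limit.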

The nature of the assay: T. gondii growth inhibition with IFN-gamma, dose response, cell-based, ME49Luc, HeLa, luciferase, 72 h (AID 1259418). The following applies: T. gondii ME49Luc in IFN-y HeLa, hits give low values, -100% = high-dose IFN-γ control wells; at 19.5 µM unless noted.
Regarding `NC(=O)C1(N2CCCCC2)CCN(c2ccc(NC(=O)c3ccc(Cl)cc3)cc2C(=O)O)CC1`, the max activity is 20.8%.

`CCN1C(=O)CCCC12CCCN(C(=O)c1ccc3ncccc3c1)C2` (centres undefined): the max activity is -6.92% [at 5 µM]. The figure for `Cc1ccccc1C(=O)N1CCC(N2CCOCC2)CC1C(=O)O` (centres undefined) is 15.5%; for `Cc1ccc(C)c(-c2coc(-c3ccc(NC(=O)COc4ccccc4C)cc3)n2)c1` it is -11.5%; for `N#C[C@@H]1[C@@H](c2ccc(C#Cc3cccnc3)cc2)[C@@H](CO)N1C(=O)NC1CCCCC1` it is -10.3% [at 10 µM].

`COCC(=O)N1[C@H](C#N)[C@H](c2ccc(C#Cc3ccccc3F)cc2)[C@H]1CO`: the max activity is -13.1% [at 10 µM]. Consider `Cc1cc(C)n(C)c(=O)c1C(=O)N1CCOC(C(F)(F)F)C1` (centres undefined), for which the max activity was 34.4%.

In the case of `Cc1ccc(-c2coc(-c3ccc(NC(=O)CC(C)C)cc3)n2)c(C)c1`, the max activity was 14.2% [at 10 µM]. The figure for `CCN(C)C(=O)c1cnc(-c2noc3cc(N4CCCCC4)ccc23)s1` is 35.7% [at 10 µM]; for `COc1ccc(NC(=O)Nc2ccc(-c3nc(-c4cccc(Br)c4)co3)cc2)cc1OC` it is 8.18% [at 0.35 µM]. Regarding `O=C(Nc1ccc(-c2nc(-c3ccccc3)co2)cc1)Nc1ccc(F)cc1F`, the max activity was 65.6%. In the case of `CCOC(=O)CSC1=Nc2ccccc2C2=NC(CCC(=O)NCc3ccc(F)cc3)C(=O)N12` (centres undefined), the max activity was 24.5% [at 2.6 µM]. The figure for `N#CCSC1=Nc2ccccc2C2=NC(CCC(=O)NCc3ccc(F)cc3)C(=O)N12` (centres undefined) is 22.5% [at 0.35 µM]; for `O=C(CCC1N=C2c3ccccc3N=C(SCc3cccc(F)c3)N2C1=O)NCc1ccco1` (centres undefined) it is 10.2%; for `Cc1ccc(CSC2=Nc3ccccc3C3=NC(CCC(=O)NC4CCCCC4)C(=O)N23)cc1` (centres undefined) it is -23.8%. The figure for `O=C(CCC1N=C2c3ccccc3N=C(SCc3cccc(F)c3)N2C1=O)NC1CCCCC1` (centres undefined) is -18.1% [at 2.6 µM].

Regarding `CCOC(=O)CSC1=Nc2ccccc2C2=NC(CCC(=O)NCc3ccccc3)C(=O)N12` (centres undefined), the max activity is 43.1%. Consider `O=C(CC1N=C2c3ccccc3N=C(SCc3cccc(F)c3)N2C1=O)NCc1ccccc1` (centres undefined), for which the max activity was -15% [at 1.35 µM]. The figure for `COc1ccccc1CNC(=O)CCC1N=C2c3ccccc3N=C(SCc3ccc(F)cc3)N2C1=O` (centres undefined) is 14.5% [at 0.16 µM]; for `C/C=C/c1ccc(C2[C@H]3CNC[C@@H]2N3S(=O)(=O)c2cccc(F)c2)cc1` (some centres undefined) it is 51.2%.

Consider `O=C(CC1N=C2c3ccccc3N=C(SCc3cc(=O)n4cc(Cl)ccc4n3)N2C1=O)NCc1ccccc1` (centres undefined), for which the max activity was 8.94%. Regarding `Cc1ccc(-c2coc(-c3ccc(NC(=O)c4ccco4)cc3)n2)c(C)c1`, the max activity is 11.6%.

Turning to `CCOc1ccc(-c2nc(CSc3nc4c(c(=O)[nH]3)CN(C(C)C)CC4)c(C)o2)cc1OC`, the max activity is 21% [at 2.6 µM]. The figure for `O=C(CCC1N=C2c3ccccc3N=C(SCc3ccccc3F)N2C1=O)NCCc1ccccc1` (centres undefined) is 25.3% [at 0.16 µM]; for `COc1ccc(CNC(=O)CCC2N=C3c4ccccc4N=C(SCc4ccc(Cl)cc4)N3C2=O)cc1` (centres undefined) it is -5.19% [at 0.68 µM]. The figure for `O=C(CCC1N=C2c3ccccc3N=C(SCc3ccccc3F)N2C1=O)NCc1ccc(F)cc1` (centres undefined) is 12.5% [at 1.35 µM]; for `COc1ccc(CNC(=O)CCC2N=C3c4ccccc4N=C(SCc4ccccc4F)N3C2=O)cc1` (centres undefined) it is -23.7% [at 0.35 µM]. The result for `CCc1c(C)sc2c1CCN(Cc1nc(-c3ccccc3Cl)oc1C)C2c1ccccc1` (centres undefined) reads 11.5% [at 10 µM].

On to `CCc1ccc2c(c1)cc(S(=O)(=O)c1ccccc1)c(=O)n2CC(=O)NC(C)CC` (centres undefined), for which the max activity was -8.4%.

On to `Cc1ccc(-c2nc(Cn3nnc(-c4nc(-c5ccncc5)no4)c3C)c(C)o2)cc1`, for which the max activity is 8.58% [at 10 µM].

In the case of `CCc1c(C)sc2c1CCN(Cc1nc(-c3ccc(OC)cc3OC)oc1C)C2c1ccccc1` (centres undefined), the max activity was 15.7%. In the case of `CCc1c(C)sc2c1CCN(Cc1nc(-c3ccccc3C)oc1C)C2c1ccccc1` (centres undefined), the max activity is 25.6% [at 5 µM]. For `CCC(=O)N1CC(=O)N2[C@@H](CO)[C@@H](c3ccc(C#CCC(C)C)cc3)[C@@H]2C1`, the max activity was 22.8% [at 10 µM].

With `CCC(=O)N1CC(=O)N2[C@H](CO)[C@H](c3ccc(C#CCC(C)C)cc3)[C@H]2C1`, the max activity was 9.28% [at 10 µM]. The result for `CC(C)CC#Cc1ccc([C@H]2[C@@H](CO)N3C(=O)CN(C(=O)c4cccc(F)c4)C[C@@H]23)cc1` reads 19.1% [at 10 µM]; that for `CCC(=O)N1CC(=O)N2[C@@H](CO)[C@H](c3ccc(C#CCC(C)C)cc3)[C@@H]2C1`, 20.4% [at 10 µM]. The result for `O=C(c1cccc(F)c1)N1CC(=O)N2[C@@H](CO)[C@H](c3ccc(/C=C/c4ccccc4)cc3)[C@@H]2C1` reads 14.7% [at 5 µM]; that for `CCc1ccc(CNc2nc(-c3ccc(OC)cc3)nc3ccccc23)cc1`, -7.47% [at 0.16 µM]; that for `COc1ccccc1NC(=O)N1CCN(Cc2nc(-c3cccc(Cl)c3)oc2C)CC1`, 15.9% [at 1.35 µM]. The figure for `COc1ccc(NC(=O)Nc2ccc(-c3nc(-c4ccccc4)co3)cc2)cc1OC` is 91.2%; for `O=C(Cc1cccc(F)c1)N1CCC2(CC1)Nc1ccccc1-n1cccc12` it is 9.66% [at 10 µM]. Turning to `COc1cc(NC(=O)Nc2ccc(-c3nc(-c4ccccc4)co3)cc2)cc(OC)c1OC`, the max activity is 43.1%. The figure for `CCc1ccc2c(c1)cc(S(=O)(=O)c1ccccc1)c(=O)n2CC(=O)N1CCCCC1` is 9.02% [at 0.16 µM]; for `CC(c1cc2ccccc2s1)N(O)C(N)=O` (centres undefined) it is 22.5%. The result for `Cc1ccc2c(c1)cc(S(=O)(=O)c1ccccc1)c(=O)n2CC(=O)NCc1ccc(F)cc1` reads 3.98% [at 10 µM]; that for `COc1ccc(-c2nc(Cn3nnc(-c4nc(-c5ccc(Cl)c(F)c5)no4)c3C)c(C)o2)cc1`, -11.8% [at 10 µM]. The result for `CCN1C(=O)CCc2cc(NC(=O)Cc3cccs3)ccc21` reads -9.98% [at 0.35 µM]; that for `Cc1ccc(-c2coc(-c3ccc(NC(=O)Nc4ccc(C)c(C)c4)cc3)n2)cc1`, 12% [at 2.6 µM]; that for `CCN1C(=O)CCc2cc(NC(=O)c3cccc(C#N)c3)ccc21`, -7.75% [at 0.16 µM]. Turning to `N#Cc1cccc(C(=O)N2CCC3C2CC(=O)N3Cc2ccncc2)c1` (centres undefined), the max activity was 25.6%.

For `Cc1oc(-c2ccccc2)nc1Cn1nnc(-c2nc(-c3cccc(F)c3)no2)c1C`, the max activity was 9.95%. The figure for `COc1ccc2c(c1)NC1(CCN(C(=O)Cc3ccccc3)CC1)c1cccn1-2` is 5.44% [at 0.35 µM]; for `CCOc1ccc(NC(=O)COc2nc(CC)nc3ccccc23)cc1` it is 16% [at 10 µM]; for `Cc1ccc(S(=O)(=O)Nc2ccc3c(c2)C(=O)N([C@H](C)CO)C[C@H](C)[C@H](CN(C)Cc2ccc(C(F)(F)F)cc2)O3)cc1` it is 19.4% [at 10 µM]. The figure for `CCOc1ccc(-c2nc3c(s2)CN(S(=O)(=O)c2ccccc2Cl)CC3)cc1` is 22.6%.

For the molecule `O=C(c1cccc(F)c1)N1CCC2(CC1)Nc1ccc(Cl)cc1-n1cccc12`, the max activity was 9.53% [at 0.68 µM]. `CCOc1ccccc1NC(=O)CN1CCC2(CC1)N=C(c1ccc(F)cc1)C(=O)N2`: the max activity was 13%. The result for `Cc1nc(CCNC(=O)[C@H]2CCCN2S(=O)(=O)c2cccc(Cl)c2)cs1` reads -9.1% [at 0.35 µM]; that for `CCOc1ccc(-c2nc(CN(c3ccc(OC)cc3)S(=O)(=O)c3ccc(C)cc3)c(C)o2)cc1`, 8.75% [at 1.35 µM]; that for `Cc1ccc2c(c1C)-n1cccc1C1(CCN(C(=O)Cc3ccccc3)CC1)N2`, 4.08% [at 0.68 µM].

For `CCOc1ccc(-c2nc(CN(c3ccc(C)cc3)S(=O)(=O)c3cccs3)c(C)o2)cc1OC`, the max activity was 101% [at 10 µM].

For `CCOc1ccc(-c2nc(CN(c3ccccc3)S(=O)(=O)c3cccs3)c(C)o2)cc1OC`, the max activity was -33.6% [at 10 µM].

With `COc1ccccc1NC(=O)N1CCc2nc(-c3ccc(OC)c(OC)c3)sc2C1`, the max activity is 6.68% [at 0.16 µM]. As for `C[C@]12CCC3=C4CCC(=O)C=C4CC[C@H]3[C@@H]1CC[C@@]2(O)CC#N`, the max activity is 15.3%. Turning to `Cc1ccc(N2CCC[C@]3(C(=O)O)CN(CCN(C)C)C[C@H]3C2)nn1`, the max activity was 40.3%.

On to `Cc1cccc(N2CCN(C(=O)c3ccc(-c4csc(C5CC5)n4)cc3)CC2)c1C`, for which the max activity is -9.59% [at 0.35 µM]. Take `CSc1cccc(NC(=O)CN2CCC3(CC2)N=C(c2ccc(Cl)cc2)C(=O)N3)c1`: the max activity was -30.9%. With `Cc1ccc(C2=NC3(CCN(CC(=O)Nc4ccc(Cl)cc4)CC3)NC2=O)cc1`, the max activity was 19.9% [at 1.35 µM]. The result for `COc1ccccc1NC(=O)CN1CCC2(CC1)N=C(c1cccc(C)c1)C(=O)N2` reads 13.7% [at 0.35 µM]; that for `COc1cccc(NC(=O)CN2CCC3(CC2)N=C(c2cccc(Cl)c2)C(=O)N3)c1`, -20.4% [at 0.68 µM]; that for `CSc1cccc(NC(=O)CN2CCC3(CC2)N=C(c2cccc(F)c2)C(=O)N3)c1`, 27.3%. For `Cc1ccccc1NC(=O)CN1CCC2(CC1)N=C(c1cccc(Cl)c1)C(=O)N2`, the max activity was -14.5%. `COc1ccc(NC(=O)CN2CCC3(CC2)N=C(c2ccc(C)cc2)C(=O)N3)c(OC)c1`: the max activity is -8.99% [at 5 µM]. As to `COc1ccc(C2=NC3(CCN(CC(=O)Nc4cccc(Cl)c4)CC3)NC2=O)cc1`, the max activity is -14.8% [at 2.6 µM].
